Screening results as filed in PubChem BioAssay.
VP16 counter: Gal4-VP16 reporter inhibition counter-screen. Drosophila S2 Gal4-VP16 UAS-luciferase, luminescence, 20 h. Potency, µM (series often up to 53.6 µM), inactives show at the highest dose activity, negative = inhibition, actives largely listed as inhibitors. hit rate 3.5% among 310,000. AID 2546;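 also: Gal4-VP16 expression switched on by copper sulfate through the metallothionein promoter; potency is read from the fitted curve at half-maximal effect; % is scaled to controls: 0 for no effect and ±100 for the full control effect; nearly all actives have a fitted effect of over 50% in size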
CtBP-E1A inh: inhibitors of CtBP/E1A interaction | AlphaScreen GST-E1A/His-CtBP binding, 1536-well; hits give low values | activity change, % (no concentration beside the values) | hit rate 0.49% among 340,000 | AID 651724; in the data active = activity change below about -65%; inconclusive = mostly about -30% to -63%; also: % is scaled to controls: 0 for no effect and ±100 for the full control effect
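AlphaScreen with 125 nM GST-E1A and 125 nM His-CtBP (5X stocks) in Tris pH 8.0, 300 mM NaCl, BSA, Tween 20, TCEP. Compounds preincubated 2 h at 37 deg C, then glutathione donor/nickel acceptor beads added for 1 h at 37 deg C in dark.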
CBFb RUNX1 block: inhibitors of human CBF-beta and RUNX1 interaction; AlphaScreen CBFb-His/RUNX1-biotin binding, biochemical; 230,000 tested, under 10 active; AID 1477; Q01196+Q13951; Potency, µM (top dose mostly 59.8 µM), for inactives: at the highest dose activity, negative = inhibition, usual class: inhibitors; also: % of control where 0% means no effect
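CBF-beta (His) and RUNX1 (biotin), 30 nM each; 20 min preassociation; + compound, 15 min; + beads 50 ng each (Ni, streptavidin), 90 min; RT; AlphaScreen read.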
Six1-Eya2 inh: inhibitors of human Six1/Eya2 interaction. AlphaScreen GST-Six1/His-Eya2 binding, biochemical; hits give low values. activity change, % (no concentration beside the values). hit rate 0.56% among 360,000. AID 651725; in the data active = activity change below about -65%; inconclusive = mostly about -30% to -63%; also: % is scaled to controls: 0 for no effect and ±100 for the full control effect
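GST-Six1 + His-Eya2 (5X stock: 250/500 nM); Tris pH 8.0, 300 mM NaCl, 0.05% BSA, 0.02% Tween 20; GSH donor/Ni acceptor beads; 1 h 37 °C dark; AlphaScreen readout.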
RORg inh: blocks mouse ROR gamma transcriptional activity. P51450. Drosophila S2 Gal4-RORgamma UAS-luciferase reporter, 20 h. Potency, µM (series often up to 53.6 µM), inactives show at the top dose activity change, negative = inhibition, actives largely listed as inhibitors. hit rate 5.4% among 310,000. AID 2551; also: potency is read from the fitted curve at half-maximal effect; % is scaled to controls: 0 for no effect and ±100 for the full control effect; nearly all actives have a fitted effect of over 60% in size
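Drosophila S2 cells stably expressing Gal4-DBD/mouse RORγ fusion under metallothionein promoter plus UAS-luciferase; compound 1 h, then 700 uM CuSO4 induction for 20 h at ambient temperature; inhibition read as reduced luminescence.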
MBNL1 CUG block: MBNL1-poly(CUG) RNA binding inhibition; TR-FRET MBNL1-His/biotin-(CUG)12 binding, 665/545 ratio; AID 2675; hit rate 0.036% among 280,000; Q9NR56; Potency, µM (highest dose often 57.5 µM), without a hit: at the highest dose activity change, negative = inhibition, hits mostly inhibitors; active = well fitted inhibition curve with a large enough effect in the signal ratio, with a control signal flat, not every such curve was filed as active; inconclusive = small, poorly fitted or top-dose-only effect, or effect the other way, or a change in a side signal; inactive = no such curve, though single readings can be large or run the other way; the % refers to the signal ratio; also: potency is read from the fitted curve at half-maximal effect; % is scaled to controls: 0 for no effect and ±100 for the full control effect
Target sequence (Q9NR56 whole entry, looked up): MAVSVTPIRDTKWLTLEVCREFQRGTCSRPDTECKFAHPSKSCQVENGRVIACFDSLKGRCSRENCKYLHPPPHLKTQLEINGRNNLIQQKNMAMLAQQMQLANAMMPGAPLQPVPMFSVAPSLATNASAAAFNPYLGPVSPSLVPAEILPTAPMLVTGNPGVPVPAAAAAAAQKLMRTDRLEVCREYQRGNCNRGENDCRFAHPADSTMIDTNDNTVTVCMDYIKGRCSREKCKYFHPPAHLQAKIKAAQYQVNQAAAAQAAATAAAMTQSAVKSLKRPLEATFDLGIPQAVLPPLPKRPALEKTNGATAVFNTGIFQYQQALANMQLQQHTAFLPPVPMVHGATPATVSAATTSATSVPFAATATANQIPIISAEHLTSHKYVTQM
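MBNL1-His + Biotin-(CUG)12, cpd titration 92 nM–58 uM; Tb anti-His Ab 0.055 ng/ul, SA-XL665 5 nM (final); 60 min RT; ratiometric 665/545 nm, Ex 340 nm; normalized to buffer and full-complex controls.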
* = called active by the depositor; ! = not active in a repeat; [ ] = remark or other dose. This is a sample that favours compounds with a hit; in the whole collection about 5.5% have one here. Unless noted, calls follow the shape of the dose curve; as a rule, active = well fitted curve in the direction sought with a large enough effect; inconclusive = small, poorly fitted or top-dose-only effect, or another doubt; inactive = no such curve, though single readings can be large; an effect the other way counts as inactive or inconclusive.

CC(C)c1ccc(-n2c(O)c(/C=N/NC(=O)c3ccccc3O)c(=O)[nH]c2=S)cc1 was read as VP16 counter 4.5µM*, CtBP-E1A inh inconclusive, Six1-Eya2 inh inconclusive, RORg inh 0.32µM* and MBNL1 CUG block inconclusive.
For CCCCc1ncc(CN2CCCC(C(=O)c3ccc(SC)cc3)C2)[nH]1 (stereo not given) the results were VP16 counter -25%, CtBP-E1A inh -1, CBFb RUNX1 block -6%, Six1-Eya2 inh 6, RORg inh 11µM* and MBNL1 CUG block -7%.
`CNC(=O)Oc1ccc(-c2cn3cc(Cl)ccc3n2)cc1` gave VP16 counter inconclusive, CtBP-E1A inh -23, CBFb RUNX1 block -1%, Six1-Eya2 inh -18, RORg inh 6.3µM* and MBNL1 CUG block 9%.
`CC[C@H]1CN2CCc3cc(OC)c(OC)cc3[C@H]2C[C@@H]1C[C@@H]1NCCc2cc(OC)c(OC)cc21` gave VP16 counter 2.5µM*, CBFb RUNX1 block 7% and RORg inh 0.79µM*.
CN1CCN(C(=O)COc2ccc3ccccc3c2)CC1 was read as VP16 counter 1%, CtBP-E1A inh -6, Six1-Eya2 inh -1, RORg inh 3% and MBNL1 CUG block 3%.
COc1cc(-n2c(=S)[nH]c3ccccc3c2=O)c(Cl)cc1Cl was read as VP16 counter 5.6µM*, CtBP-E1A inh -4, CBFb RUNX1 block -8%, Six1-Eya2 inh -9, RORg inh 2.8µM* and MBNL1 CUG block 2%.
COc1cc(C)cc(CN2CC=C(c3ccccc3)CC2)c1O was read as VP16 counter inconclusive, CBFb RUNX1 block -20%, Six1-Eya2 inh -19, RORg inh 11µM* and MBNL1 CUG block -2%.
`CCOP(=S)(OCC)O/N=C(\C#N)c1ccccc1Cl` gave VP16 counter -2%, CBFb RUNX1 block inconclusive and RORg inh -14%.
CC(C)CN1CC[C@@]2(CCCN(C(=O)Oc3ccccc3)C2)C1 was read as VP16 counter 3% and RORg inh 4%.
CCCCC(=O)N/N=C/c1c(O)n(Cc2ccco2)c(=O)[nH]c1=O was read as VP16 counter -28%, CtBP-E1A inh inconclusive, Six1-Eya2 inh -75*, RORg inh inconclusive and MBNL1 CUG block inconclusive.
`c1ccc(N2CC3(CCNCC3)C2)nc1` gave VP16 counter -8% and RORg inh -18%.
CC(C)c1cc2c(c(O)c1O)[C@]1(C(=O)O)CCCC(C)(C)C1CC2 (stereo not given in full) was read as VP16 counter -27%, CBFb RUNX1 block -15% and RORg inh -7%.
`O=[N+]([O-])c1ccc(NCc2ccc(Cl)cc2)c2ccncc12` gave VP16 counter 11µM*, CtBP-E1A inh 2, Six1-Eya2 inh -3, RORg inh -21% and MBNL1 CUG block 19%.
Screening CC(C)c1ccc(-n2c(O)c(/C=N/NC(=O)c3ccncc3)c(=O)[nH]c2=O)cc1 returned VP16 counter -1%, CtBP-E1A inh inconclusive, CBFb RUNX1 block -3%, Six1-Eya2 inh inconclusive, RORg inh 22% and MBNL1 CUG block inconclusive.
CCn1ccnc1CN1CCCC(C(=O)c2cc(Cl)ccc2OC)C1 (stereo not given) was read as VP16 counter -27%, CtBP-E1A inh 28, CBFb RUNX1 block -10%, Six1-Eya2 inh 0, RORg inh 21% and MBNL1 CUG block -9%.
For O=C1CC2OCC=C3CN4CCC56c7ccccc7N1C5[C@H]2[C@H]3C[C@H]46 (stereo not given in full) (tested in a mixture with another compound) the results were VP16 counter -4% and RORg inh 1%.
